PMC4336329 (PLoS ONE, 2015)
In all, about 310,000 compounds went through this assay and about 14,000 (4.5%) showed an effect of 50% or more. The effect is printed as a negative number. The sample holds strong results, similar compounds and a random draw of the others, so the mix is not that of the screen.

Each compound was assayed against human ether-à-go-go-related gene (hERG) potassium channel (human, UniProt Q12809) (assay: primary screen, population patch clamp on CHO cells stably expressing hERG; higher = less effect of the substance).
human ether-à-go-go-related gene (hERG) potassium channel, sequence (Q12809 whole entry, looked up): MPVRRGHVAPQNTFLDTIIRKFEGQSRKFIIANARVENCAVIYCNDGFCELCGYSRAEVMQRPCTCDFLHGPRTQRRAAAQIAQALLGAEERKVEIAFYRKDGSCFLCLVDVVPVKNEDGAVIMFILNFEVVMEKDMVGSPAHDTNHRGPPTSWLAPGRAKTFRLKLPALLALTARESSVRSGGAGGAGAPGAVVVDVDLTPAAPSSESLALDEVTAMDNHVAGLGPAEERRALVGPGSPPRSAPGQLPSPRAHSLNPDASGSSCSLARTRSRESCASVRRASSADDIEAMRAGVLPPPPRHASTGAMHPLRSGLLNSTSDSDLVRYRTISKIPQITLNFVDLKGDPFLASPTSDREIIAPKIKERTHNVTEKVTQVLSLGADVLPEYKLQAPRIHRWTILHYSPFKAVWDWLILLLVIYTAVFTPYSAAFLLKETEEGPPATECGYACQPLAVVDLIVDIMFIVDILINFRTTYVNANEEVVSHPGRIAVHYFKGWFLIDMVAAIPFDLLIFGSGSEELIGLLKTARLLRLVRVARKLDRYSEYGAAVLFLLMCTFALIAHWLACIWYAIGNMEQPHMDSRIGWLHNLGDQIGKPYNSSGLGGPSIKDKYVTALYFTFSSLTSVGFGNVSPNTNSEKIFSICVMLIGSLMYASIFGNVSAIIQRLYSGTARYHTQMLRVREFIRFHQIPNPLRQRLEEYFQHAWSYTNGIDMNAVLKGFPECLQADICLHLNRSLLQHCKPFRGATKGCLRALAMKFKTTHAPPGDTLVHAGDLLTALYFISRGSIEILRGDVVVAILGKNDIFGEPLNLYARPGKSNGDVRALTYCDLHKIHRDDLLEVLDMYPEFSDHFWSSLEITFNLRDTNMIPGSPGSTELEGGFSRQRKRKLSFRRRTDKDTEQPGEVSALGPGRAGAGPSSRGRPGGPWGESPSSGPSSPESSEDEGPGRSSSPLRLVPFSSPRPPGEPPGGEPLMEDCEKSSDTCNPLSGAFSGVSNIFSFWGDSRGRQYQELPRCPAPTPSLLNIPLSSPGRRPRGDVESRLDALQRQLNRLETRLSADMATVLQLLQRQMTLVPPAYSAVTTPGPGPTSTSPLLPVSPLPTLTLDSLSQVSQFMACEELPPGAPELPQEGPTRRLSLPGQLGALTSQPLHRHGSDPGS
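Note: peak tail current of the secondary pulse compared with the same well before compound.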

SMILES	hERG current change (%, negative = inhibition) at 10uM [%]
O=c1oc2ccccc2c(N2CCCCC2)c1CN1CCCCC1	-18.4
c1ccc(CCCCN2CCN=C2Nc2ccccc2)cc1	-42
CCCN1C(=O)c2ccccc2NC1c1ccc(Br)cc1 (stereo not drawn)	-18.1
CCN(CC(=O)NCc1ccc(Cl)cc1)C(=O)c1cnc(Cl)c(Cl)c1	5.29
O=C(CSc1cccc[n+]1[O-])Nc1ccc2c(c1)OCO2	6.96
Cc1nc2ccc(S(=O)(=O)NCC(=O)N3CCN(c4ccccc4)CC3)cc2s1	-1.33
Cc1ccc(OCC(=O)Nc2cnn(CCCC(=O)O)c2)c([N+](=O)[O-])c1	3.59
CCOCCCn1cnc2c(c1=O)c1nc3ccccc3nc1n2-c1ccccc1	-30.6
COC1=CC(=O)C(O)=C(CCCCCCC/C=C/CCCCCCCC2=C(O)C(=O)C=C(OC)C2=O)C1=O	-3
C=CCn1c(Sc2nnc(C)s2)nc2c1c(=O)[nH]c(=O)n2C	11.2
Cc1cc(N2CCN(c3nc(-c4ccccc4)cs3)CC2)c2ccccc2n1	-23.3
O=C(Nc1ccncc1)c1cccc(S(=O)(=O)N2CCCC2)c1	-60.7
COc1ccc(CCNC(=O)c2ccccc2OCc2c(C)noc2C)cc1	-26.4
CCOC(=O)c1cc2occc2n1CCCN1C(=O)c2ccccc2C1=O	-23.5
Cc1ccc(-n2cc(CNCCN3CCOC3=O)c(-c3ccc(F)cc3)n2)cc1	-63.2
CCc1cc2cc3c(cc2nc1SCC(=O)N1CCN(C(=O)c2ccco2)CC1)OCO3	-28.7
CCC(C)NCCOCCSc1ccc(Cl)cc1.O=C(O)C(=O)O (stereo not drawn)	-46.9
Cc1ccc(C)c(NC(=O)c2sc(Cl)nc2-c2ccccc2)c1	13.9
CCCS(=O)(=O)N1CCCC(C(=O)NC(C)c2ccc3c(c2)OCCO3)C1 (stereo not drawn)	9.55
O=C(CNC(=O)c1ccco1)N/N=C/c1ccc(O)c([N+](=O)[O-])c1	29.1
CCOC(=O)c1csc(NC(=O)CN2CCN(C)CC2)n1	19

SMILES	hERG current change (%, negative = inhibition) at 10uM [%]
CCOC(=O)C1CCCN(CCC(=O)Nc2ccc(Br)c(C)c2)C1.Cl (stereo not drawn)	-36.1
CC(=NCCN1CCN(C(=S)Nc2ccccc2)CC1)C1=C(O)CC(C)(C)CC1=O	-15.3
COC(=O)NC1(C(=O)O)CCCC1	-0.802
COc1ccc(CN(C)CC(O)COC(c2ccccc2)c2ccccc2)c(OC)c1OC (stereo not drawn)	-76.7
O=C(CSc1ccc(Br)cc1)NC1CCS(=O)(=O)C1 (stereo not drawn)	5.33
COc1ccc(CCNCc2ccccn2)cc1OC	0.278
CCc1ccc(Nc2nc(C)cc(C)n2)cc1.Cl	-1.21
COc1ccc(CCNC(=O)C(=O)c2c(C)[nH]c3ccccc23)cc1	6.09
Br.O=C(CN1CCSC1=NCc1ccccc1)c1ccccc1	-23.5
CCOc1ncccc1C(=O)Nc1ccc(S(=O)(=O)Nc2nc(C)cc(C)n2)cc1	2.16
CCOC(=O)c1ccc(N2CCN(C(=O)c3ccccc3)CC2)c(NC(=O)c2ccco2)c1	-71.5
O=C(c1ccc(N2CCN(C(=O)c3ccccc3)CC2)cc1)c1cccc(F)c1	-74.5
Cc1cc(O)ccc1N/C=C(\C#N)c1nc2ccccc2o1	10.2
Cc1cc(C)n(-c2nc(SCCN(C)C)c3c4c(sc3n2)COC(C)(C)C4)n1	-59.1
Cc1ccc(C)c(N2CCN(S(=O)(=O)c3ccc4c(c3)CC(=O)N4C)CC2)c1	-19.4
Cc1cccnc1NC(=O)c1cccc(S(=O)(=O)N2CCN(c3ccc(F)cc3)CC2)c1	-35.1
COc1ccc(NC(=O)CN2CCCC2)cc1	15.7
CCCCC(O)CN1CCC(c2ccccc2)CC1 (stereo not drawn)	-56.6
O=C(CSc1ccc2nnc(-c3ccccn3)n2n1)Nc1ccc(F)cc1F	-30.4
Cl.N=c1sccn1CC(=O)N1N=C(c2ccc(Cl)cc2)CC1c1ccco1 (stereo not drawn)	-79.5
COc1ccc(Cc2c(O)[nH]c(=S)[nH]c2=O)cc1	13.8

SMILES	hERG current change (%, negative = inhibition) at 10uM [%]
N#Cc1cc(Oc2ccc(Cl)cc2)c(N2CCOCC2)cc1C#N	-1.79
CCN1CCN(C(c2ccccn2)c2c(NC(=O)c3ccccc3)sc(C)c2C)CC1 (stereo not drawn)	-59.8
C=CCn1c(CSCc2ccccc2)nnc1SCC(=O)N1CCN(c2ccccc2)CC1	-23.6
Cn1c(CCCOc2ccc(Cl)cc2Cl)nnc1SCC(=O)Nc1cccc(F)c1	-3.24
COc1ccc(S(=O)(=O)N(CC(C)C)C2CCS(=O)(=O)C2)cc1OC (stereo not drawn)	4.62
COC(=O)C(CC(C)C)NC(=O)CNC(=O)c1ccccc1C (stereo not drawn)	3.34
CC1CC(C)CN(CC(O)COC2CC(C)CC(C)(C)C2)C1.Cl (stereo not drawn)	-32.3
Cc1ccc(-c2nnc(SCC(=O)N3CCCC3)o2)cc1C	-0.309
O=c1c(-c2ccc(Cl)cc2)coc2c(CN3CCCCC3)c(O)ccc12	-32.7
O=C1CCN(Cc2ccccc2)CCN1CCOc1ccccc1	-10.4
Cn1cccc1C(=O)c1cccc([N+](=O)[O-])c1	-52.9
Nc1c(Cl)c(Cl)nc(C(=O)OCC(=O)N2CCCC2=O)c1Cl	-22.5
CCOC(=O)Cn1c2c(c(=N)c3c1CCC3)CCC2.Cl	8.34
CC(C)c1ccc2nc(NC(=O)C3CC3)sc2c1	-55
CCCN1C(=O)c2ccccc2NC1c1ccc(Cl)c(Cl)c1 (stereo not drawn)	6.85
CC(C)(C)NC(=O)Cn1c(=O)c(=O)n(Cc2ccccc2)c2ccc(Cl)cc21	-0.233
CCCc1nc2c(c(=O)c3ccccc3n2C)c(=O)n1C1CCCCCC1	-10.1
CC(C)NC(=O)c1sc2nc3c(c(-c4cccs4)c2c1N)CN(C)CC3	-25.8
CN1/C(=C\P(=O)(N(C)C)N(C)C)C(C)(C)c2ccccc21	-6.64
COc1ccc(/C=C(/NC(=O)/C=C/c2ccccc2)C(=O)O)cc1	24.9
O=C(CCC(=O)N1CCN(c2cccc(Cl)c2)CC1)c1cccs1	-56.8

SMILES	hERG current change (%, negative = inhibition) at 10uM [%]
COCCn1c(SCC(=O)NCc2ccccc2)nnc1-c1ccco1	5.7
COc1ccc(C2=NN(C(=O)CN3CCCCC3)C(c3ccc(C)cc3)C2)cc1 (stereo not drawn)	-54.9
CC(C)CN1CCC(=O)N([C@H](CO)Cc2ccccc2)CC1	6.64
O=C(O)c1ccc(S(=O)(=O)N2CCC3(CC2)CC(=O)c2ccccc2O3)cc1	11.5
Clc1ccc2c(N3CCCC3)ccnc2c1	-65.2
Cc1csc2ncnc(N3CCN(C(=O)Nc4ccc(OC(F)(F)F)cc4)CC3)c12	-68
CCC(=O)c1ccc(N2CCN(C(=O)c3cc([N+](=O)[O-])ccc3F)CC2)c(F)c1	-42.9
CC1(C)CC(=O)C(C=NCC2CCN(C(=O)Nc3ccc(Cl)c(Cl)c3)CC2)=C(O)C1	-23.8
O=C1C2C3C=CC(C3)C2C(=O)N1/N=C/c1cn(Cc2ccc(F)cc2)c2ccccc12 (stereo not drawn)	5.84
CCOC(=O)N1CCN(c2cc(C)nc3nc(C)nn23)CC1	-32.9
O=C(CSc1nnnn1-c1ccccc1)N1CCN(C(=O)c2ccco2)CC1	-49.4
COc1ccc2cc(-c3[nH]ncc3CNCCn3nc(C)cc3C)ccc2c1	-63.2
COc1ccccc1-n1c(SCC(=O)NCC2CCCO2)nc2c([nH]c3ccccc32)c1=O (stereo not drawn)	9.22
CCCCCC1CCC(C(=O)N2CCOCC2)CC1 (stereo not drawn)	-2.44
Cc1ccc(C(=O)Nc2c(C)cc(-c3ccc(Cl)cc3)oc2=O)cc1	-6.18
Cc1ccccc1CN1CCN(Cc2ccc3cccc(F)c3n2)CC1CCO (stereo not drawn)	-32.7
COC(=O)C1=C(C(=O)OC)[C@@H]2N(Cc3ccccc3)c3ccccc3[C@@]23C[C@@H](CO)N(C(=O)NC2CCCC2)C3=N1	-9.18
CCCc1nc(Nc2nc3ccccc3o2)nc(C)c1C(=O)OCC	-18.3
COc1cccc(CN(CC(=O)NCc2ccco2)C(=O)CNS(=O)(=O)c2ccccc2)c1	-53.1
COc1ccccc1N1CCN(Cc2ccco2)CC1.O=C(O)C(=O)O	-26.4
Cc1cc(C)c(/C=C(\C#N)S(=O)(=O)c2ccccc2)[nH]1	11
